# Source: PubChem BioAssay AID493052 (Broad Institute, 2011)
# Results with a measured potency or affinity are listed apart. Values without a mark were called inactive.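 The calls were made as follows: active = viability falls with dose and fitted half-maximal concentration is at most ten times the top valid dose; inconclusive = flat partial loss of 30 to 70 percent, or poor fit; inactive = flat within 30 percent, too weak, or rising signal.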
# Experiment: cytotoxicity in BJeHLT fibroblasts, dose response, counter-screen for Ras selective lethality project, BJeHLT cells, dry powder (AID 493052)
# Conditions: BJeHLT fibroblasts viability, Alamar Blue fluorescence, 48 h; series mostly up to 45 µM; activity change, negative = less viable: at the top concentration
row,SMILES,"activity change, negative = less viable"
1,COc1ccc(N(C(=O)CO)C(C(=O)NCCc2ccccc2)c2cccs2)cc1Cl (stereo not given),7.01%
2,COc1ccc(N(C(=O)CSc2ncccn2)C(C(=O)NCCc2ccccc2)c2cccs2)cc1Cl (stereo not given),-15.2% [at 38 µM]
3,CCC(=O)N(c1ccc(OC)c(Cl)c1)C(C(=O)NCCc1ccccc1)c1cccs1 (stereo not given),2.96%
4,O=C(c1[nH]ncc1[N+](=O)[O-])N1CCN(C(c2ccccc2)c2ccccc2)CC1,6.21%
5,COCC(=O)N(c1ccc(OC)c(Cl)c1)C(C(=O)NCCc1ccccc1)c1cccs1 (stereo not given),4.09%
